Shiga toxin inh = A qHTS for Small Molecule Inhibitors of Shiga Toxin; 290,000 tested, 9.2% active; AID 2315, 2010; Vero cells, Shiga toxin protein synthesis inhibition reporter; inhibition, % at 38.7 µM; in the data active means inhibition mostly above about 28%, no sharp cut-off; inactive means mostly below about 43%
CHX counter-1 = Cycloheximide Counterscreen for Small Molecule Inhibitors of Shiga Toxin; cell reporter, cycloheximide protein synthesis inhibition counterscreen; max response, %; 300,000 tested, 12% active; AID 2314, 2010; in the data active means max response mostly above about 13%, no sharp cut-off; inactive means mostly below about 14%; further: read at 38.3 µM for the half of the compounds with a filed dose
TbPYK inhibitor = qHTS of Trypanosoma Brucei Inhibitors; TbPYK enzyme, Kinase-Glo Plus ATP luminescence, 45 min; Potency, µM (series often up to 76.8 µM), usual class: inhibitors; 410,000 tested, 0.12% active; further: nearly all actives have a fitted effect of over 50% in size
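Luminescence from Kinase-Glo Plus, added after a 45-minute room-temperature reaction, served as the end-point read-out. The enzyme and substrate were preincubated with compound before ADP (130 uM final) initiated turnover. Concentration-effect curves came from normalized qHTS data.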
LmPK inh = qHTS Assay for Inhibitors of Leishmania Mexicana Pyruvate Kinase (LmPK); 290,000 tested, 0.37% active; Potency, µM (top dose mostly 57.5 µM), actives largely listed as inhibitors; Q27686; purified LmPK, Kinase-Glo ATP luminescence, 1 h; AID 1721, 2009
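Pyruvate kinase activity monitored as ATP production (luciferase luminescence). Conditions: 0.1 nM enzyme, 0.5 mM PEP, 0.1 mM ADP, 1 h, RT; normalized against uninhibited and no-enzyme wells.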
Sm TGR block = qHTS Assay for the Inhibitors of Schistosoma Mansoni Peroxiredoxins. purified TGR, DTNB reduction, TNB absorbance 405 nm. Potency, µM (series often up to 114 µM), actives largely listed as inhibitors. 360,000 tested, 3% active. AID 485364, 2010; further: nearly all actives have a fitted effect of over 60% in size
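Kinetic colorimetric format: TGR-catalysed, NADPH-driven DTNB reduction monitored via TNB absorbance. Enzyme dispensed at 20 nM; compound exposure 15 min at room temperature before reaction start.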
FBPA Giardia inh = qHTS Assay for Inhibitors of Fructose-1,6-bisphosphate Aldolase from Giardia Lamblia. purified Giardia FBPA. Potency, µM (titrated, usually from 59.6 µM), most hits filed as inhibitors. AID 2451, 2010. 290,000 tested, 0.71% active. A8B2U2; further: nearly all actives have a fitted effect of over 55% in size
Target sequence (A8B2U2 whole entry, looked up): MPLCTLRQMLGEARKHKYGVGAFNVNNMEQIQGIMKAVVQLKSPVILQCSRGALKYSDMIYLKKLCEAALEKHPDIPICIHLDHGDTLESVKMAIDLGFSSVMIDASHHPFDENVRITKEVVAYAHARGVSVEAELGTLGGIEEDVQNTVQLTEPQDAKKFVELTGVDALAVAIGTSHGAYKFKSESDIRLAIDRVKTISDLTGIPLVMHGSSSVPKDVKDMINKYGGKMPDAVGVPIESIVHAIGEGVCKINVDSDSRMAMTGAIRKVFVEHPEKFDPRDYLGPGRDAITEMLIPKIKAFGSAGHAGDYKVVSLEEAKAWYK
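Giardia FBPA (40 nM reagent) was preincubated 10 min at RT with compound (up to 57.5 uM final), then substrate plus GAPDH/TPI/NAD/arsenate coupling system with diaphorase/resazurin was added; resorufin fluorescence (525/598 nm) was read after 20 min.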
CHX counter-2 = Cycloheximide Counterscreen for Small Molecule Inhibitors of Shiga Toxin (Confirmatory). shares compounds with Shiga toxin inh. Cycloheximide counterscreen, protein synthesis reporter, Shiga toxin assay. Potency, µM (doses to about 38.3 µM), hits mostly activators. 510 tested, 3% active. AID 2318, 2010; calls by dose curve
Hits are given with their value; [ ] = remark or other dose. This excerpt belongs to a sample that is enriched for hits. Unless noted, the call rests on the fitted dose curve; in most records, active means well fitted curve in the direction sought with a large enough effect; inconclusive means small, poorly fitted or top-dose-only effect, or another doubt; inactive means no such curve, though single readings can be large; an effect the other way counts as inactive or inconclusive.

Screening CN(C)S(=O)(=O)Oc1ccsc1C(=O)Nc1ccc(Cl)c(Cl)c1 returned Shiga toxin inh 66, CHX counter-1 inactive, TbPYK inhibitor inactive, LmPK inh inactive, Sm TGR block inactive, FBPA Giardia inh inactive and CHX counter-2 inactive.
`CCN(CC(=O)Nc1cc(Cl)ccc1C)C(=O)CCS(=O)(=O)c1ccc(Cl)cc1` gave Shiga toxin inh inactive, CHX counter-1 inactive, TbPYK inhibitor inactive, LmPK inh inactive and Sm TGR block inconclusive.
For Cc1oncc1-c1csc(-c2ccccc2Cl)n1 the results were Shiga toxin inh 121, CHX counter-1 inactive, TbPYK inhibitor inactive, LmPK inh inactive, Sm TGR block inactive, FBPA Giardia inh inactive and CHX counter-2 inconclusive.
Cc1nc2nc(CNC(=O)c3cccc(F)c3)nn2c(C)c1CCC(=O)Nc1ccc(F)cc1 was read as TbPYK inhibitor inactive and Sm TGR block inactive.
`CCc1ccccc1NC(=O)Cn1nnc(-c2cccs2)n1` gave Shiga toxin inh 48.5, CHX counter-1 inactive, TbPYK inhibitor inactive, LmPK inh inactive, Sm TGR block inactive, FBPA Giardia inh inactive and CHX counter-2 inactive.
`COc1ccc(CNC(=O)CN(C(=O)c2csnn2)c2ccc3c(c2)OCCO3)cc1` gave Shiga toxin inh 43, CHX counter-1 inactive, TbPYK inhibitor inactive, LmPK inh inactive, Sm TGR block inactive, FBPA Giardia inh inactive and CHX counter-2 inactive.
For Cc1ccn2c(Nc3ccc4c(c3)OCO4)c(-c3ccc(C)o3)nc2c1 the results were TbPYK inhibitor inactive and Sm TGR block inactive.
Screening O=C(CSc1nc2ccsc2c(=O)n1-c1ccc(Br)cc1)NCc1ccccc1 returned Shiga toxin inh inactive, CHX counter-1 inactive, TbPYK inhibitor inactive and Sm TGR block inactive.
`Clc1nssc1=Nc1ccc(Br)cc1` gave Shiga toxin inh 59, CHX counter-1 inactive, TbPYK inhibitor inconclusive, LmPK inh inactive, Sm TGR block inactive, FBPA Giardia inh inconclusive and CHX counter-2 inactive.
`CCOC(=O)c1ccc(N/C=C/C(=O)c2ccc(OC)c(OC)c2)cc1` gave Shiga toxin inh 58, CHX counter-1 inactive, TbPYK inhibitor inactive, LmPK inh inactive, Sm TGR block inactive, FBPA Giardia inh inactive and CHX counter-2 inactive.
COc1ccc(CNC(=O)COC(=O)c2ccc3c(c2)OCCO3)cc1 was read as Shiga toxin inh inactive, CHX counter-1 inactive, TbPYK inhibitor inactive, LmPK inh inactive, Sm TGR block inactive[11.4 µM] and FBPA Giardia inh inactive.
For CN(CCc1ccccc1)C(=O)c1cccc(NC(=O)Cc2cccc(NC(=O)C3CCCN(C(=O)c4ccccc4)C3)c2)c1 (stereo not drawn) the results were TbPYK inhibitor inactive.
`O=C(NCc1ccccc1)C1CCC(=O)N(CCN2CCOCC2)C1` (stereo not drawn) gave Shiga toxin inh inactive, CHX counter-1 inactive, TbPYK inhibitor inactive, LmPK inh inactive, Sm TGR block inactive and FBPA Giardia inh inactive.
`Cc1nonc1OCCCNc1ccc([N+](=O)[O-])cc1Cl` gave Shiga toxin inh 116, CHX counter-1 inactive, TbPYK inhibitor inactive, LmPK inh inactive, Sm TGR block inactive, FBPA Giardia inh inactive and CHX counter-2 inconclusive.
Cc1ccc(C)n1-c1ccc(NC(=O)c2ccccc2)cc1 was read as Shiga toxin inh 32, CHX counter-1 inactive, TbPYK inhibitor inactive, LmPK inh inactive, Sm TGR block inactive, FBPA Giardia inh inactive and CHX counter-2 inconclusive.

Source: PubChem
